Assay results taken from PubChem BioAssay AID422 (Emory University Molecular Libraries Screening Center, 2006).
Several values for one entry are separate records, joined by “and”; a condition that tells them apart may be missing. Identical values can stand only once. Among all 160,000 compounds or so, about 310 (0.19%) were called active. This is one part of a sample in which actives are shown more often than they occur. Cut-off read from the data, not from the text of the source: active = inhibition above about 30%; inactive = the rest. Where a structure was tested more than once in an assay, its records may differ in their call.

target: 14-3-3 protein gamma (Homo sapiens) (UniProt P61981); test: modulators of 14-3-3 gamma protein binding, primary screen, biochemical, fluorescence polarization (AID 422); details: FP, 14-3-3gamma / TMR-pS259-Raf peptide binding; at 40 µM; stronger effect = higher value;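 note: 0% = protein plus tracer without compound and 100% = blank with tracer alone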
Sequence (P61981 whole entry, looked up): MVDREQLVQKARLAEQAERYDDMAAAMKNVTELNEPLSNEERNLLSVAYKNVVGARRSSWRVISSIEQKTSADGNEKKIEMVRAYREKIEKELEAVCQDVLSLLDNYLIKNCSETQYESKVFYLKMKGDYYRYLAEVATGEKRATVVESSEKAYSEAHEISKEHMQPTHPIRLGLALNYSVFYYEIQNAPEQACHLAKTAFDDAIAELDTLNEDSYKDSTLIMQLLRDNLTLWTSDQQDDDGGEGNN

inhibition, 45.7% (active) and 3.37% (inactive):
Cc1ccccc1CN1CCN(CC(=O)NCc2ccccn2)C1=O

inhibition, active:
S=c1[nH]ncn1-c1cccnc1 40.8%
O=C(c1ccco1)N1CCN(c2ccc([N+](=O)[O-])c(NCc3cccnc3)c2)CC1 46.1%
Cc1[nH]c2ccccc2c1C=Nc1ccc(O)cc1 121%
Cc1cc2c3c(ccc(N)c3n1)C(=O)c1ccccc1-2 127%
O=C(Nc1ccc(-c2nnc(-c3ccccc3)o2)cc1)c1ccc(Br)o1 116%
COc1ncnc2c1N=C1CC(C)(C)CC(N)=C1S2 56.3%
COc1cc2ccccc2cc1C(=O)NCCc1ccccc1 76%
CCN(CC)c1ccc2cc(C(=O)NC(C)=O)c(=Nc3ccccc3OC)oc2c1 133%
COc1ccc(-c2nc(CS(=O)CC(=O)NCc3ccccn3)c(C)o2)cc1 (stereo not given) 99.2%

inhibition, inactive:
COc1ccc(-c2nc(CS(=O)CC(=O)NCc3cccnc3)c(C)o2)cc1OC (stereo not given) -5.12%
CC(C)CCNC(=O)c1ccc2c(c1)N(Cc1ccccc1)C(=O)CS2 3.32%
CCOc1ccccc1C(=O)Nc1ccc(I)cc1C -132%
O=C(CCSCc1cccc(F)c1)N1CCc2ccccc21 -8.82%
COc1cc(NS(=O)(=O)c2ccc3c(c2)CCN3C(C)=O)cc(OC)c1 0.2%
O=C(NCCn1cc(SCc2cccc(F)c2)c2ccccc21)c1ccccc1F 0.8%
COc1ccc(-n2ncc3c(N4CCc5ccccc54)ncnc32)cc1 -7.74%
COC(=O)C1=CN(C)C=C(C(=O)OC)C1c1cc(OC)ccc1OC 1.92%
O=C(NCCC1=CCCCC1)c1ccc2c(=O)n(Cc3cccc(Br)c3)c(=S)[nH]c2c1 -9.75%
CCOCCn1cnc2sc(C(=O)N3CCN(c4ccccn4)CC3)c(C)c2c1=O 1.28%
CSc1nnc2c(n1)OC(c1ccc3c(c1)OCO3)Nc1ccccc1-2 (stereo not given) 6.07%
CN(CCC#N)C(=O)CN1C(=O)COc2ccc(C(C)(C)C)cc21 2.44%
Cc1ccccc1N1C(=O)C2C3C=CC(C4CC34)C2C1=O (stereo not given) 8.35%
CC(=O)Oc1ccccc1C(=O)NCCc1ccccc1 3.04%
O=C1c2cccc3cccc(c23)C(=O)N1c1cccc(O)c1 -4.23%
CCOC(=O)c1cc2c(=O)n3ccccc3nc2n(CCCOC)c1=NC(=O)c1cccc(Br)c1 0.86%
CCN1C(=O)c2cccc3c(N)ccc1c23 5.38%
NC(=O)C1CCN(C(=O)c2ccc3nc4ccccc4c(=O)n3c2)CC1 12.3%
CCN1C(=O)c2cccc3c(S(=O)(=O)NC4CC(C)(C)NC(C)(C)C4)ccc1c23 -11.1%
Cc1ccc(CNC(=O)CN2CCN(Cc3ccc(Cl)cc3)C2=O)cc1 -3.75%
COc1ccc(CCNC(=O)c2cc(Cl)ccc2OC)cc1 -6.62%
Cc1sc(NC(=O)c2cc(=O)c3ccccc3o2)nc1-c1ccccc1 0.55%
O=C(Cc1ccc(Cl)cc1)Nc1cccc(-c2nc3ccccc3o2)c1 -129%
O=C(Nc1nccs1)c1cc2cc(Cl)ccc2oc1=Nc1ccc(Br)cc1 -1.07%
CC(C)(C)c1ccc(C2SCC(=O)N2c2ccccc2F)cc1 (stereo not given) -3.17%
O=C1C2CC=C(Cl)CC2C(=O)N1c1ccc(O)cc1 (stereo not given) -3.22%
CCOC(=O)C1CCN(S(=O)(=O)c2ccc(I)cc2)CC1 -2.44%
Cc1ccc2c(c1)-c1cccc3cccc(c13)C2=O 3.94%
CCNc1cc(Nc2ccccc2)c2c3c(onc13)-c1ccccc1C2=O -69.4%
COC(=O)c1ccccc1NC(=O)CCCn1nc([N+](=O)[O-])c(Cl)c1C -3.89%
CCCCN(CC)C(=O)C1c2cc(OC)c(OC)cc2C(=O)N(C)C1c1ccccc1F (stereo not given) -7.13%
O=C(CC1Sc2ccccc2NC1=O)NCCCSC1CCCCC1 (stereo not given) 5.8%
CN(C)/C=C1/Nc2ccccc2C1=O -0.95%
O=C(NC1CCCCCCCCCCC1)c1cnc2n(c1=O)CCS2 -1.96%
O=c1oc2ccc(Cl)cc2cc1-c1cn2cc(Cl)cc(Cl)c2n1 -12.1%
COc1ccc2cc(-c3nnc(Nc4ccccc4F)s3)c(=O)oc2c1 -11.4%
Cc1cc(NCCN2CCCCCC2)n2c(nc3ccccc32)c1C#N -60.5%
O=C(OCCN1C(=O)c2ccccc2C1=O)c1ccc([N+](=O)[O-])cc1 5.13%
Cc1cc(N2CCOCC2)nc2ccc(NC(=O)c3ccc(F)cc3)cc12 -5.58%
CCCCOC(=O)c1cc(-c2ccccc2)nc2ccc(Br)cc12 2.65%
CSCCC(NS(=O)(=O)c1cccs1)C(=O)Nc1ccc(F)cc1 (stereo not given) -1.64%
Cc1ccc2nc3c(nc2c1)C(=O)c1ccccc1C3=O -16.2%
c1ccc2[nH]c(-c3nc4ccccc4[nH]3)nc2c1 -4.13%
O=C(Nc1ccc(-c2nnc(-c3ccccc3)o2)cc1)C1CCCO1 (stereo not given) 5.13%
CC(C)CN(CC(C)C)S(=O)(=O)c1ccc(Br)cc1 -5.87%
CC(C)(C)c1ccc(C(=O)NCc2n[nH]c(=S)n2-c2cccc(C(F)(F)F)c2)cc1 4.88%
O=C(COc1ccc(C2CCCCC2)cc1)Nc1ccc(-c2nc3ncccc3o2)cc1 -12.3%
O=c1cc(-c2ccccc2)nc(SCCOc2ccc(Cl)cc2)[nH]1 -2.33%
CCCCc1nc(N)c(C#N)c(-c2ccccc2Cl)c1CCC -5.82%
COc1ccc(NC(=O)CSc2nc3nc(C)cc(C)n3n2)c(OC)c1 -15.5%
C=C(C)Cn1c(-c2ccc(N(C)C)cc2)nc2ccccc21 -2.28%
O=C(NC1CCCCNC1=O)c1ccc(N2CC3CC(C2)c2cccc(=O)n2C3)c(NC(=O)c2ccccc2Br)c1 (stereo not given) -4.63%
Cc1ccc2[nH]cc(C(=O)c3ccccc3)c(=O)c2c1 -15%
O=C(Nc1nc(-c2cccs2)cs1)c1ccc(S(=O)(=O)N2CCc3ccccc3C2)cc1 -43.5%
CCOc1cc2c(cc1OCC)C1C(C(=O)NCCN3CCOCC3)c3ccccc3C(=O)N1CC2 (stereo not given) 8.01%
CC1CCN(CCCNC(=O)C2CC(=O)N(C3CCCCCCC3)C2)CC1 (stereo not given) 3.07%
CCOC(=O)c1sc2ncnc(N3CCCC(C(=O)OCC)C3)c2c1C (stereo not given) -2.94%
CSc1ccc(-c2nc3ccc(Cl)cn3c2Nc2ccc3c(c2)OCO3)cc1 -19%
CCC(C(=O)Nc1c2c(nn1-c1ccc([N+](=O)[O-])cc1)CSC2)c1ccccc1 (stereo not given) -13.7%
O=C(CCS(=O)(=O)c1nc(-c2cccs2)cc(C(F)(F)F)n1)Nc1cc(Cl)ccc1O -33.5%
O=C1NC2=C(C(=O)c3ccccc32)C(c2ccccc2)S1 (stereo not given) 3.21%
CN1CCc2c(n(-c3ccccc3)c3ccccc23)C1=O -14.8%
CSc1cccc(NC(=O)C2c3ccccc3C(=O)N3CCc4ccccc4C23)c1 (stereo not given) -1.47%
COc1ccc([N+](=O)[O-])cc1NC(=O)c1c([N+](=O)[O-])cnn1C -2.94%
CCCCNC(=O)C1c2ccccc2C(=O)N(C)C1c1c[nH]c2ccccc12 (stereo not given) -0.96%
COc1ccccc1CNC(=O)c1cc(-c2ccc(Br)s2)nc2ccccc12 -1.85%
CC(=O)Nc1ccccc1Sc1ccc2c3c(cccc13)C(=O)N(c1ccc(C)cc1)C2=O -10.1%
CN1C(=O)NC(c2cccc(Cl)c2)C2=C1CCCC2=O (stereo not given) 2.47%
COc1ccc(C2Nc3ccccc3NC3=C2C(=O)CC(c2cccc([N+](=O)[O-])c2)C3)cc1 (stereo not given) 0.48%
CCOc1ccc(C2Nc3ccccc3-c3nnc(SC)nc3O2)cc1C (stereo not given) -68.8%
CN1C(=O)c2ccccc2C(C(=O)N2CCC(Cc3ccccc3)CC2)C1c1c[nH]c2ccccc12 (stereo not given) 6.73%
O=c1c2ccc(-c3ncc(-c4ccccc4)o3)c3cccc(c32)c2nc3cccc4cccc(c43)n12 -3.12%
Cn1c(SCc2ccccc2Br)nnc1-c1ccc([N+](=O)[O-])cc1 -3.43%
CCCCNC(=O)C1CCC(=O)N1CCc1ccccc1 (stereo not given) -1.84%
Cc1[nH]c2ccccc2c1C(=O)CSc1nc2ccccc2s1 -9.51%
CSc1nc(OCC(=O)c2ccccc2)c2c3c(sc2n1)CCCC3 4.08%
Cc1ccc(-c2nnc(NCc3ccccc3)c3ccccc23)cc1S(=O)(=O)N1CCOCC1 -13.1%
O=C(OCC(=O)N1CCCC1)c1ccco1 -8.04%
Cc1c(-c2nc3ccccc3c(=O)[nH]2)sc2nc(-c3ccccc3)nc(N)c12 -34.5%
CCN(CC)c1ccc2cc(C(=O)O)c(=O)oc2c1 -6.88%
COc1cc2c(=O)n(CC3CCCO3)c(=O)n(CC(=O)c3ccc(Br)cc3)c2cc1OC (stereo not given) -0.78%
Cc1c(Cl)cccc1N1C(=O)C2C3c4ccccc4C(c4ccccc43)C2C1=O (stereo not given) 1.55%
COc1cc(OC)c(C2C(C(=O)O)c3cc(OC)c(OC)cc3C(=O)N2C)cc1OC (stereo not given) 4.71%
Cc1ccc2nc(-c3cc(NC(=O)c4cc(Cl)ccc4[N+](=O)[O-])ccc3Cl)oc2c1 -15.8%
Cc1ccc2c(=O)c(CN3CCOCC3)c(C)[nH]c2c1C -4.4%
CCCOc1ccccc1C1NC(=O)NC(C)=C1C(=O)OCC1CCCO1 (stereo not given) 3.08%
Cc1ccc(-c2nc3ccccc3c(C(=O)O)c2C)s1 -5.29%
CC(C)c1ccc(NC(=O)c2ccc(F)c(S(=O)(=O)NCc3ccccc3Cl)c2)cc1 -7.39%
O=C(NCc1ccco1)c1ccc2c(=O)n(Cc3ccc(Cl)cc3)c(=S)[nH]c2c1 -14.3%
CC(=O)C1=NN(c2ccccc2)C(c2c[nH]c3ccccc23)N1c1ccc(N2CCOCC2)c(Cl)c1 (stereo not given) -3.29%
CC(=O)CCC=C(C)CCC=C(C)C -6.82%
CCCCCc1ccc(S(=O)(=O)Nc2cnc3ccccc3c2)cc1 0.52%
CC(C)(c1ccc(NC(=O)C(F)(F)F)cc1)c1ccc(NC(=O)C(F)(F)F)cc1 -13.8%
CN(C)/C=C1/C(=O)Nc2ccccc21 -2.07%
COc1ccc(CSc2n[nH]c(C)n2)cc1Cl -0.37%
